For 37 compounds, AC50 and outcome results are on record in PubChem BioAssay (EPA / NIEHS).

Usually AC50 stands for the concentration giving half of the maximal activity seen.

Assay [1] deals with Tyrosine-protein phosphatase non-receptor type 12 (Homo sapiens) (UniProt Q05209). Put plainly: NVS_ENZ_hPTPN12: NovaScreen (NVS) Enzymatic Assay for human Protein Tyrosine Phosphatase Non-receptor Type 12 (PTPN12) (AID 2283204). The essentials:
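Single-concentration duplicates (25 uM) preceded singleton concentration-response up to 50 uM for chemicals passing threshold. Cell-free recombinant PTPN12 activity was read 1.33 h after dosing via fluorescence after mobility-shift separation; loss of signal versus DMSO.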

Assay [2] deals with human Protein Tyrosine Phosphatase Non-receptor Type 6 (PTPN6), PTPN6 (gene 5777) (UniProt P29350). Nature of the assay: NVS_ENZ_hPTPN6: NovaScreen (NVS) Enzymatic Assay for human Protein Tyrosine Phosphatase Non-receptor Type 6 (PTPN6) (AID 2283210). The essentials: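 Recombinant human PTPN6 from SF9 cells, enzyme activity followed by fluorescence after mobility-shift separation of substrate and product at 1.33 h. Chemicals first tested at a single 25 uM in duplicate, then confirmed across concentration series; loss of signal relative to DMSO.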

Assay [3] addresses human Protein Tyrosine Phosphatase Receptor Type M (PTPRM), PTPRM (gene 5797) (UniProt P28827). Put plainly: NVS_ENZ_hPTPRM: NovaScreen (NVS) Enzymatic Assay for human Protein Tyrosine Phosphatase Receptor Type M (PTPRM) (AID 2283215). A digest of the protocol: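 Read-out is fluorescence after electrophoretic separation of substrate and product, taken 1.33 h post-dosing with recombinant enzyme. Compounds screened at 25 uM in duplicate, then concentration series for actives; activity as signal loss relative to DMSO.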

In assay [4] the target is Tyrosine-protein phosphatase non-receptor type 13 (Homo sapiens) (UniProt Q12923). Put plainly: NVS_ENZ_hPTPN13: NovaScreen (NVS) Enzymatic Assay for human Protein Tyrosine Phosphatase Non-receptor Type 13 (PTPN13) (AID 2283205). The essentials: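 Screened first at a single 25 uM in duplicate; compounds passing the threshold (e.g. 30% inhibition) were rerun in concentration series, top 50 uM. Recombinant enzyme, fluorescent substrate, mobility-shift separation, 0.5 h read. Data fitted as inhibition relative to DMSO.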

The target in assay [5] is human Protein Tyrosine Phosphatase Receptor Type C (PTPRC), PTPRC (gene 5788) (UniProt P08575). Nature of the assay: NVS_ENZ_hPTPRC: NovaScreen (NVS) Enzymatic Assay for human Protein Tyrosine Phosphatase Receptor Type C (PTPRC) (AID 2283212). A digest of the protocol:
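Absorbance-based phosphatase activity of human PTPRC protein extracted from yeast was measured 1 h post-dosing. Compounds first tested at 25 uM in duplicate, then those passing threshold in singleton concentration series to 50 uM.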

The target in assay [6] is human Protein Tyrosine Phosphatase Non-receptor Type 9 (PTPN9), PTPN9 (gene 5780) (UniProt P43378). Put plainly: NVS_ENZ_hPTPN9: NovaScreen (NVS) Enzymatic Assay for human Protein Tyrosine Phosphatase Non-receptor Type 9 (PTPN9) (AID 2283209). A digest of the protocol: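 Sf9-expressed enzyme in a cell-free assay, fluorescence read 1.33 h after dosing with mobility-shift separation of substrate and product. Tested at 25 uM in duplicate, then up to 50 uM; signal loss versus DMSO.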

In assay [7] the target is rabbit Imidazoline 2 Central (I2C), CKB (gene 100009085) (UniProt P00567). Nature of the assay: NVS_ENZ_rabI2C: NovaScreen (NVS) Enzymatic Assay for rabbit Imidazoline 2 Central (I2C) (AID 2283228). A digest of the protocol:
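Rabbit brain membranes, cell-free; readout by filter-based scintillation counting 1.5 hours after dosing, loss of signal vs DMSO. Initial duplicate test at 25 uM, then concentration-response with 50 uM top concentration.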

Assay [8] has as its target human Protein Tyrosine Phosphatase Non-receptor Type 2 (PTPN2), PTPN2 (gene 5771) (UniProt P17706). Nature of the assay: NVS_ENZ_hPTPN2: NovaScreen (NVS) Enzymatic Assay for human Protein Tyrosine Phosphatase Non-receptor Type 2 (PTPN2) (AID 2283207). A digest of the protocol:
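Activity measured as fluorescence after mobility-shift separation of substrate and product, 1 h after compound. Duplicate single-point 25 uM primary testing, concentration series for actives; inhibition scored as signal loss relative to DMSO baseline.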

Assay [9] deals with human Raf-1 Proto-Oncogene, serine/threonine Kinase (RAF1), RAF1 (gene 5894) (UniProt P04049). Nature of the assay: NVS_ENZ_hRAF1: NovaScreen (NVS) Enzymatic Assay for human Raf-1 Proto-Oncogene, serine/threonine Kinase (RAF1) (AID 2283216). A digest of the protocol: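 Single-point screening at 25 uM (duplicate), followed by singleton concentration-response to 50 uM maximum for chemicals exceeding threshold. Enzyme activity from fluorescent substrate-product mobility-shift separation after 1 h, relative to DMSO.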

Assay [10] concerns the target human Rho Associated Coiled-coil Containing Protein Kinase 1 (ROCK1), ROCK1 (gene 6093) (UniProt Q13464). Nature of the assay: NVS_ENZ_hROCK1: NovaScreen (NVS) Enzymatic Assay for human Rho Associated Coiled-coil Containing Protein Kinase 1 (ROCK1) (AID 2283214). The essentials: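 Compounds first run in duplicate at 25 uM against recombinant human ROCK1, then followed in concentration series. Kinase activity was read 1 h post-dosing by fluorescence with mobility-shift separation, as signal loss relative to DMSO.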

Assay [11] addresses human Sirtuin 3 (SIRT3), SIRT3 (gene 23410) (UniProt Q9NTG7). Put plainly: NVS_ENZ_hSIRT3: NovaScreen (NVS) Enzymatic Assay for human Sirtuin 3 (SIRT3) (AID 2283222). A digest of the protocol:
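Cell-free enzyme assay with recombinant protein and fluorescent substrate, product separated by electrophoretic mobility shift; read 1 hour after dosing. Screened in duplicate at 25 uM, then singleton concentration-response up to 50 uM; loss of signal versus DMSO.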

The target of assay [12] is human SRC Proto-Oncogene, Non-receptor Tyrosine Kinase (SRC), SRC (gene 6714) (UniProt P12931). Put plainly: NVS_ENZ_hSRC: NovaScreen (NVS) Enzymatic Assay for human SRC Proto-Oncogene, Non-receptor Tyrosine Kinase (SRC) (AID 2283223). The essentials:
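Compounds passing 30% inhibition at 25 uM (duplicate) were titrated to a top concentration of 50 uM. Enzyme activity read by fluorescence with mobility-shift substrate/product separation after 1 h; DMSO baseline.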

For assay [13], the target named is human Tyrosine Protein Kinase Receptor Tie-2 (Tie2), TEK (gene 7010) (UniProt Q02763). Nature of the assay: NVS_ENZ_hTie2: NovaScreen (NVS) Enzymatic Assay for human Tyrosine Protein Kinase Receptor Tie-2 (Tie2) (AID 2283225). The essentials:
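Substrate and product were separated by mobility shift and detected by fluorescence after a 1-hour reaction with recombinant Tie2. Chemicals passing a 25 uM single-point screen were titrated to a maximum of 50 uM. Results were normalized to DMSO baseline.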

Assay [14] deals with human Vascular Endothelial Growth Factor Receptor 3 (VEGFR3), FLT4 (gene 2324) (UniProt P35916). Put plainly: NVS_ENZ_hVEGFR3: NovaScreen (NVS) Enzymatic Assay for human Vascular Endothelial Growth Factor Receptor 3 (VEGFR3) (AID 2283229). The essentials: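 Chemicals first run in duplicate at 25 uM, with actives re-tested in concentration series to a top of 50 uM. Recombinant VEGFR3 activity measured after 1 h via fluorescence with mobility-shift product separation; inhibition fitted relative to DMSO.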

Assay [15] addresses human Sirtuin 1 (SIRT1), SIRT1 (gene 23411) (UniProt Q96EB6). Nature of the assay: NVS_ENZ_hSIRT1: NovaScreen (NVS) Enzymatic Assay for human Sirtuin 1 (SIRT1) (AID 2283219). The essentials:
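Cell-free recombinant SIRT1 with a fluorescent substrate; substrate and product separated by electrophoretic mobility shift and read by fluorescence intensity, 1 h after dosing. Primary screen at 25 uM in duplicate; hits re-run in concentration-response up to 50 uM, relative to DMSO.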

For assay [16], the target named is human Sirtuin 2 (SIRT2), SIRT2 (gene 22933) (UniProt Q8IXJ6). Nature of the assay: NVS_ENZ_hSIRT2: NovaScreen (NVS) Enzymatic Assay for human Sirtuin 2 (SIRT2) (AID 2283217). A digest of the protocol:
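Single-point duplicate screen at 25 uM, then concentration-response (max 50 uM) for chemicals passing threshold. Enzyme activity of recombinant human SIRT2 measured after 1 hr by fluorescence with mobility-shift separation of product; DMSO baseline.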

The structures appear in SMILES notation. Results filed as inconclusive are left out. Active and inactive are the calls of the source. The calls were made as follows: active = hit-call score of the fitted dose curve at least 0.9, where 1 is the maximum; inconclusive = response in the unintended direction; inactive = score below 0.9.

Sequence of human Protein Tyrosine Phosphatase Non-receptor Type 6 (PTPN6), PTPN6 (gene 5777) (P29350 whole entry, looked up): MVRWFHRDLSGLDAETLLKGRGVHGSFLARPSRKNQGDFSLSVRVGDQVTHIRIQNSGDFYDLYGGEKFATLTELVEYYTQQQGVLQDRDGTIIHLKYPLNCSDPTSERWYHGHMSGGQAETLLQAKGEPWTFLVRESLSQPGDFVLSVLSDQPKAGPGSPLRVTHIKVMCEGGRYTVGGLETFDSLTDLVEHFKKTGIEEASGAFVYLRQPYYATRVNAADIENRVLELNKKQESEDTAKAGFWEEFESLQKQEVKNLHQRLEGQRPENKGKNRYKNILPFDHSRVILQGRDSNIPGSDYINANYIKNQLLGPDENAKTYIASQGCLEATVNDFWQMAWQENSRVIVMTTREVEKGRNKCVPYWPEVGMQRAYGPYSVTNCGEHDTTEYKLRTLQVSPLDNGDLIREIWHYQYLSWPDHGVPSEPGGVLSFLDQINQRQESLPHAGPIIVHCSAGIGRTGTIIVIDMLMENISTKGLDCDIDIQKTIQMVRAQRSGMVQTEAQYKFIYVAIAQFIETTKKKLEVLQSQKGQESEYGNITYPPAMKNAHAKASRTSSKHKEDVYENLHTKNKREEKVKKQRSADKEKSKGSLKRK
Sequence of human Protein Tyrosine Phosphatase Receptor Type M (PTPRM), PTPRM (gene 5797) (P28827 whole entry, looked up): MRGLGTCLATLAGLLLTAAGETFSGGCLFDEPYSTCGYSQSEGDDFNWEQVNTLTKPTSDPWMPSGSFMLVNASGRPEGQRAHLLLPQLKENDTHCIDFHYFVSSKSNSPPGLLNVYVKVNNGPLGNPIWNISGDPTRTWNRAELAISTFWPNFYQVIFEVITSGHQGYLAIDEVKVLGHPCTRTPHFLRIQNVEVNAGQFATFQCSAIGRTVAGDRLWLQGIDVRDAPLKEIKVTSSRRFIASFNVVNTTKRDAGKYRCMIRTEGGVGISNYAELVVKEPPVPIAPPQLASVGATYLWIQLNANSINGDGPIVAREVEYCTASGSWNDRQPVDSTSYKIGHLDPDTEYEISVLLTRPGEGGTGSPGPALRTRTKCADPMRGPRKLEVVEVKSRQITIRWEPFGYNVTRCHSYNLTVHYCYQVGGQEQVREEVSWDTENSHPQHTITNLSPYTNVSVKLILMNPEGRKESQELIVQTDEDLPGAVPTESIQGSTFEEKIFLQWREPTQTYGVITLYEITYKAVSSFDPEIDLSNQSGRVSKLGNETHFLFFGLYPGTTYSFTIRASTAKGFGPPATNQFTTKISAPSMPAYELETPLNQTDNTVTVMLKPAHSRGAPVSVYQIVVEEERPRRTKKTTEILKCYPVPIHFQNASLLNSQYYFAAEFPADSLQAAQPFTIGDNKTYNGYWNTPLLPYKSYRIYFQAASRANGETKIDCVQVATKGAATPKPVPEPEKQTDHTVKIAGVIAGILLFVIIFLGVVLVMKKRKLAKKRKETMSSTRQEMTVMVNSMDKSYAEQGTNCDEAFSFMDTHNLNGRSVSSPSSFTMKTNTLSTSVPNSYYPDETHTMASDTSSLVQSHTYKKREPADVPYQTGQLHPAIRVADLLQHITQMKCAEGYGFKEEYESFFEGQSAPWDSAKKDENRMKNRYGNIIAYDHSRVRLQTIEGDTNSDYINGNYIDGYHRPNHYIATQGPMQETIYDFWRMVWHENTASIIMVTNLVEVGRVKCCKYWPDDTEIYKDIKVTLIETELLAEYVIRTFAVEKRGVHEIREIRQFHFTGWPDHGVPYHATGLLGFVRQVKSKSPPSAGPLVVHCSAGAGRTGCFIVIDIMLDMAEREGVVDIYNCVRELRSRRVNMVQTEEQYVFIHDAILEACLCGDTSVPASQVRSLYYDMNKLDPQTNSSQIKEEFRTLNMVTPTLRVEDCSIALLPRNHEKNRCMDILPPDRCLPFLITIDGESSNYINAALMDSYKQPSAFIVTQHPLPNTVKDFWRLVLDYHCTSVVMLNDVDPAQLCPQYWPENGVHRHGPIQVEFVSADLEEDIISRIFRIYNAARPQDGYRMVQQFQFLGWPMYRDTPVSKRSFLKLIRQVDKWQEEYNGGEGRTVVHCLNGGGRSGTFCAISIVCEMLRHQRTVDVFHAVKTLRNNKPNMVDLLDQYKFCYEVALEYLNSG
Sequence of human SRC Proto-Oncogene, Non-receptor Tyrosine Kinase (SRC), SRC (gene 6714) (P12931 whole entry, looked up): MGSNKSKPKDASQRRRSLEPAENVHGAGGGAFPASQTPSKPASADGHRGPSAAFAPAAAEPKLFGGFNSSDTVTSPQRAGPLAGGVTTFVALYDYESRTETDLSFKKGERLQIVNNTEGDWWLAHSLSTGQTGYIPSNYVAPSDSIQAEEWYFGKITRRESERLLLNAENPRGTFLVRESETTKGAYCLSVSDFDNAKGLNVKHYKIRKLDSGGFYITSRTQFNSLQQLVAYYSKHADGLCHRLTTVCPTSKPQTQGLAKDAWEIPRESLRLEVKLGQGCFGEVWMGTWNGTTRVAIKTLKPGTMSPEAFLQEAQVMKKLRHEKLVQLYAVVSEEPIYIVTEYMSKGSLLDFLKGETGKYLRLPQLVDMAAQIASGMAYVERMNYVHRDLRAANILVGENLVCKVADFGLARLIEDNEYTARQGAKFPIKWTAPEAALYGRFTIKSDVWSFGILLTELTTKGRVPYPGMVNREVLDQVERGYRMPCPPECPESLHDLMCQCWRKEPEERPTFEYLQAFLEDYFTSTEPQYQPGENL
Sequence of human Protein Tyrosine Phosphatase Receptor Type C (PTPRC), PTPRC (gene 5788) (P08575 whole entry, looked up): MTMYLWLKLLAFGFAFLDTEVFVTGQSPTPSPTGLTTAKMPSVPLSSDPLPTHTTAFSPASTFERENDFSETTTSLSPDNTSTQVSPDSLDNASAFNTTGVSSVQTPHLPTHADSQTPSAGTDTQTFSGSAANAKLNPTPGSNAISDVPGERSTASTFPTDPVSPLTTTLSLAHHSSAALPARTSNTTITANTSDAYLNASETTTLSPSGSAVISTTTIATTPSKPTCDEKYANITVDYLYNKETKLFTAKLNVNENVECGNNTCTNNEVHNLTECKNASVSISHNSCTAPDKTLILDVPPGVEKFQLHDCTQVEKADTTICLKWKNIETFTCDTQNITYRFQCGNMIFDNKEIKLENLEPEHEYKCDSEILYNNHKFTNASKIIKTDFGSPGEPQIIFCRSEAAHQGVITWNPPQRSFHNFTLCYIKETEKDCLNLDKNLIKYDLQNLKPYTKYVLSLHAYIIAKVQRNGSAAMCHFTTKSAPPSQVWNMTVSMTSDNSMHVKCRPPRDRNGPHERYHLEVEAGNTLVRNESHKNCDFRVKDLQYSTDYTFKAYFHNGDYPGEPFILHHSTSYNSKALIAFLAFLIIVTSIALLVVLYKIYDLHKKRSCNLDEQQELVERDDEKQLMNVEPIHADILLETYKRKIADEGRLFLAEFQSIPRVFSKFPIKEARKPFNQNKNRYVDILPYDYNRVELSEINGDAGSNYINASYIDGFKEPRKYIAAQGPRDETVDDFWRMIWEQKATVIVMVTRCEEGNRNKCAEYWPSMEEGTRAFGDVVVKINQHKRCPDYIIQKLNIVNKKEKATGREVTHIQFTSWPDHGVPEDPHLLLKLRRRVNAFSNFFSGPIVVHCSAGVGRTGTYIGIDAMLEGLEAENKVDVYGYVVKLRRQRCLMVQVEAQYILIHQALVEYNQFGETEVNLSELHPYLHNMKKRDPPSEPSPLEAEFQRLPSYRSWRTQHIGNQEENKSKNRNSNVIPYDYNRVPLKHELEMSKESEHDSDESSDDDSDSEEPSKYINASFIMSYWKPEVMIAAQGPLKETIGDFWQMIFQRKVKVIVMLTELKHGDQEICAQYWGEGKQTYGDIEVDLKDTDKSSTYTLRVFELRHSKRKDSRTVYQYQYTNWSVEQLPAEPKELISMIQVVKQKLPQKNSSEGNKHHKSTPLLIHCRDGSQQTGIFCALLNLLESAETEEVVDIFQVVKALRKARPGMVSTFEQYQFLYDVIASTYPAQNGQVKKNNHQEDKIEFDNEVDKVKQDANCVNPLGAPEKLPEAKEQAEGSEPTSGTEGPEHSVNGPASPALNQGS
Sequence of human Sirtuin 3 (SIRT3), SIRT3 (gene 23410) (Q9NTG7 whole entry, looked up): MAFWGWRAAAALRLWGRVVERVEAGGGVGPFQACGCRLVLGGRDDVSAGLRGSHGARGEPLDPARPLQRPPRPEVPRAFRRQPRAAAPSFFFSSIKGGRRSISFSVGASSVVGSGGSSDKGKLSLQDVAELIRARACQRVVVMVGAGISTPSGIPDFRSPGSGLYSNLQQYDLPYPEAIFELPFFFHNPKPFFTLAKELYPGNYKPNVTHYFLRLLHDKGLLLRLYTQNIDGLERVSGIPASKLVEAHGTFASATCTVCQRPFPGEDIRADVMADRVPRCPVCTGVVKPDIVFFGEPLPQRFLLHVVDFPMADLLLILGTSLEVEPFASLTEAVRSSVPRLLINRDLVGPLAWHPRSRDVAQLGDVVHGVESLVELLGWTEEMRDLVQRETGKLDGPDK
Sequence of human Sirtuin 1 (SIRT1), SIRT1 (gene 23411) (Q96EB6 whole entry, looked up): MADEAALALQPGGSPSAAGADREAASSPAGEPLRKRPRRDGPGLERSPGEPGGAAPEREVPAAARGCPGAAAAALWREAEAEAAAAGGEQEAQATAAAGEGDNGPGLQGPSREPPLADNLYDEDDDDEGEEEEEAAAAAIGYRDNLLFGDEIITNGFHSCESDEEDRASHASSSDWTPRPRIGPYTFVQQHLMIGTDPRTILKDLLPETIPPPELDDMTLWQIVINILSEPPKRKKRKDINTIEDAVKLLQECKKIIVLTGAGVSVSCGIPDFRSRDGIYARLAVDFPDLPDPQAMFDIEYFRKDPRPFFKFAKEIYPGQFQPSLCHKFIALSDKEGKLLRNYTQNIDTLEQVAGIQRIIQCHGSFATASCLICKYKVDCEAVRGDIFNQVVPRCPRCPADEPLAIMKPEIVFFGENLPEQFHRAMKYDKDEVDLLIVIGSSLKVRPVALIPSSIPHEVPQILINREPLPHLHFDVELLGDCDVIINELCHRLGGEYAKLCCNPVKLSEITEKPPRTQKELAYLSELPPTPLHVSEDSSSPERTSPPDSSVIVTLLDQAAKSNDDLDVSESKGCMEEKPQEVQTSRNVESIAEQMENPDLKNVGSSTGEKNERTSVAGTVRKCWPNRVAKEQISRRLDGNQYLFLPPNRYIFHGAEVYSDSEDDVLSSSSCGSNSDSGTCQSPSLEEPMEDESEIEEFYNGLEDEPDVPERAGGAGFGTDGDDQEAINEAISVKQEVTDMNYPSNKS

Regarding `OCCCBr`, the concentration at half-maximal activity (AC50) in assay [1] is 25 µM (active); in assay [3], 13 µM (active). Besides, the result in assay [2] was inactive.

Regarding `O=Cc1ccco1`, the AC50 in assay [4] was 0.13 µM (active).

As to `O=[N+]([O-])c1ccc(Oc2ccc(Cl)cc2Cl)cc1`, the compound was called inactive in assay [2] and in [5].

With `CN(C)c1ccc(C(=O)c2ccc(N(C)C)cc2)cc1`, in [6], the AC50 was 41.7 µM (active). In addition, the compound was called inactive in assay [7].

`Cn1cc(-c2ccccc2)c(=O)c(-c2cccc(C(F)(F)F)c2)c1`: the AC50 in [8] is 0.115 µM (active).

Consider `CN(C)[C@@H]1C(=O)C(C(N)=O)=C(O)[C@@]2(O)C(=O)C3=C(O)c4c(O)cccc4[C@@](C)(O)[C@H]3C[C@@H]12`, for which the results for the AC50 in [2] and in [5] were 25 µM (active) and 15.6 µM (active), respectively.

In the case of `O=P(OCCCl)(OCCCl)OCCCl`, the outcome in assay [2] was inactive.

In the case of `O=C1CCCO1`, the outcome in assay [4] and in assay [2] was inactive.

In the case of `Nc1ccc(Oc2ccc(N)cc2)cc1`, in assay [6], the call was inactive. Moreover, the AC50 in [2] was 17 µM (active).

As to `c1ccc(C2CO2)cc1` (stereo unspecified), the call in [2] was inactive.

`CC(C)(O)c1cnn2c(-c3ccc(F)c(-c4c(F)cccc4C#N)c3)cnc2n1`: in [7], the half-maximal activity concentration (AC50) was 0.362 µM (active).

Regarding `C[C@]12C=CC3=C4CCC(=O)C=C4CC[C@H]3[C@@H]1CC[C@@H]2O`, the concentration at half-maximal activity (AC50) in [5] was 9.63 µM (active). Further, the result in assay [9] was inactive.

Turning to `N#CC(Br)Br`, the call in assay [9] was inactive.

Turning to `c1ccc(NNc2ccccc2)cc1`, in assay [5], the AC50 is 18.2 µM (active).

Regarding `CCC12COCN1COC2`, the result in assay [10] was inactive.

Regarding `O=C(N[C@H](c1ccccc1)[C@@H]1CN2CCC1CC2)c1c(Cl)ccc(C(F)(F)F)c1Cl`, in assay [7], the outcome was inactive.

As to `ClCCOCCCl`, the call in [5], in [11] and in [12] was inactive.

As for `CS(=O)(=O)NC(=O)c1cc(Oc2ccc(C(F)(F)F)cc2Cl)ccc1[N+](=O)[O-]`, in assay [10], the result was inactive.

As for `Nc1ccc(N=Nc2ccccc2)cc1`, in [7], the compound was called inactive.

As for `CC(C)(C)C(O)(CCc1ccc(Cl)cc1)Cn1cncn1` (stereo unspecified), the compound was classed as inactive in assay [5], in [12] and in assay [13].

On to `CCOC(=O)[C@]1(c2ccccc2)Oc2ccccc2[C@@H]1N`, for which the AC50 in assay [7] is 4.37 µM (active). Besides, the call in assay [14] was inactive.

Turning to `Clc1ccc(Cl)c(Cl)c1`, the outcome in assay [15] was inactive.

With `O=C(O)C1C2CCC(O2)C1C(=O)O` (stereo unspecified), in assay [3], the compound was called inactive.

`ClC1=C(Cl)C2(Cl)C3C(Cl)C=CC3C1(Cl)C2(Cl)Cl` (stereo unspecified): the result in [10] was inactive.

On to `CCCCCCCCOC(=O)c1ccc(C(=O)OCCCCCCCC)c(C(=O)OCCCCCCCC)c1`, for which, in assay [10], the call was inactive.

As for `Cc1ccc(N=C=O)cc1N=C=O`, in [16], the AC50 was 25 µM (active).

For the compound `CCCCCCCCCCCCCN1CC(C)OC(C)C1` (stereo unspecified), in assay [10], the outcome was inactive.

For `CCCCC(CC)COC(=O)c1ccc(C(=O)OCC(CC)CCCC)c(C(=O)OCC(CC)CCCC)c1` (stereo unspecified), the call in [11] and in assay [13] was inactive.

With `Cc1ccc(N)c(N)c1`, the result in assay [15], in assay [12] and in assay [7] was inactive.

`[O-][Cl+]O`: the outcome in assay [5] was inactive.

On to `CN(C)C(=O)Nc1ccc(Cl)cc1`, for which the compound was called inactive in assay [5] and in [7].

With `Nc1ccc([N+](=O)[O-])cc1`, the outcome in assay [7] was inactive.

For `O=C(Oc1ccc(Br)cc1)N1CCN2CCC1CC2`, the compound was called inactive in assay [3], in [11] and in assay [13].

Regarding `COc1cc(C=O)cc2c1[C@H](COC(N)=O)[C@]1(OC(C)=O)ON2C[C@H]2[C@@H]1N2C(C)=O`, the compound was called inactive in assay [14].

Consider `CCCSC(=O)N(CCC)CCC`, for which the call in [3] was inactive.

Turning to `Cc1cccc(N)c1N`, in assay [5], the AC50 is 15.8 µM (active).

In the case of `CCC[CH2][Sn]([Cl])([CH2]CCC)[CH2]CCC`, the AC50 in [15] is 7.38 µM (active).
